{"source": "PubChem BioAssay AID624168", "about": "(Sanford-Burnham Center for Chemical Genomics, 2012)", "note": "The whole screen tested about 360,000 compounds, of which about 800 (0.22%) were called active. This excerpt belongs to a sample that is enriched for actives. A number with no mark means an inactive call.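 The calls were made as follows: active = activation of at least 8% versus controls, or a plate z-score of at least 8; inactive = the rest.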"}
{"assay": "activators of alpha-DG glycosylation, primary screen, uHTS, Pro5-aDG cells, AlphaScreen (AID 624168);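 also: Pro5 are CHO cells carrying HIG-tagged alpha-DG that lacks glycosylation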", "conditions": "alpha-DG glycosylation AlphaScreen (IIH6), at 10 µM, active compounds read high, 0% Pro5, 100% B10-LARGE cell signal"}
{"smiles": "O=C1CC(Cc2ccccc2)C(=O)N1c1ccc(Cl)cn1", "note": "(stereo unspecified)", "activation": "-0.3%"}
{"smiles": "OC(CN1C2=NCCCN2c2ccccc21)c1ccc(Br)cc1", "note": "(stereo unspecified)", "activation": "0.6%"}
{"smiles": "O=C(c1ccc(F)cc1)C1CCN(Cc2cn[nH]c2-c2ccccc2)CC1", "activation": "-0.1%"}
{"smiles": "CCCOc1ccc(C2NC(=O)NC(c3ccccc3)=C2C(C)=O)cc1OCC", "note": "(stereo unspecified)", "activation": "-0.1%"}
{"smiles": "CC(=O)N1CSCC1C(=O)O", "note": "(stereo unspecified)", "activation": "0.1%"}
{"smiles": "O=S(=O)(Nc1ccc(O)c2ccccc12)c1ccc(OC(F)(F)F)cc1", "activation": "2.6% (active)"}
{"smiles": "COc1ccc(CC(=O)OC(C)C(=O)Nc2ccc(S(N)(=O)=O)cc2)cc1", "note": "(stereo unspecified)", "activation": "0.1%"}
{"smiles": "COc1cccc(C(=O)Nc2nnc(S(=O)(=O)N3CCCCC3)s2)c1", "activation": "10.9% (active)"}
{"smiles": "Cc1ccc(-c2ccc(CN3C(C(C)C)C(=O)N(Cc4cn(CCC5OCCCO5)nn4)CCS3(=O)=O)cc2)cc1", "note": "(stereo unspecified)", "activation": "0.4%"}
{"smiles": "O=C(Nc1cccc(Br)c1)C1CC(=O)N(C2CCCC2)C1", "note": "(stereo unspecified)", "activation": "0%"}
{"smiles": "O=C(NCCN1CCOCC1)Nc1cccc(Cl)c1", "activation": "-0.1%"}
{"smiles": "CCCCNCc1ccc(SC)cc1", "activation": "0.3%"}
{"smiles": "O=C(/C=C/c1ccc(Cl)cc1)NCCCn1ccnc1", "activation": "-0.1%"}
{"smiles": "COc1cccc(NC(=O)N(C)C[C@@H]2Oc3ncc(Br)cc3C(=O)N([C@@H](C)CO)C[C@H]2C)c1", "activation": "0.2%"}
{"smiles": "O=C(Nc1nncs1)c1cccc(S(=O)(=O)N2CCCCC2)c1", "activation": "-0.2%"}
{"smiles": "CC(C)Nc1ncnc2c1ncn2[C@H]1CN(Cc2ccncc2)C[C@@H](CO)O1", "activation": "0.2%"}
{"smiles": "CCOCCCNCc1ccc(OCc2ccc(F)cc2)c(OC)c1", "activation": "0.1%"}
{"smiles": "CC(C)(C)c1cc(C(=O)N/N=C/c2ccc([N+](=O)[O-])s2)n[nH]1", "activation": "2.7% (active)"}
{"smiles": "O=C(Cn1ncc2c3ccccc3n(Cc3ccccc3)c2c1=O)NCc1ccccn1", "activation": "-0.4%"}
{"smiles": "CCOC(=O)c1ccc(NC(=O)CS(=O)(=O)c2cn(CC)c3ccccc23)cc1", "activation": "-0.1%"}
{"smiles": "CC(=O)Oc1cccc(N2C(=O)CC(Nc3ccc(N4CCOCC4)cc3)C2=O)c1", "note": "(stereo unspecified)", "activation": "0.6%"}
{"smiles": "OC[C@@H]1CN(Cc2ccc(-c3ccccc3)cc2)C[C@H](n2cnc3c(NC4CCCC4)ncnc32)O1", "activation": "7.5% (active)"}
{"smiles": "COc1ccc(CCCNC(=O)C2Cc3c(-c4cccc(C(N)=O)c4)ccnc3O2)cc1", "note": "(stereo unspecified)", "activation": "0.1%"}
{"smiles": "COc1ccc(C2c3[nH]c4ccccc4c3C[C@H]3C(=O)N(CC(C)C)CC(=O)N23)c(OC)c1", "note": "(stereo partly specified)", "activation": "0.3%"}
{"smiles": "COc1cccc(CN(C)CC(O)COC(c2ccccc2)c2ccccc2C)c1", "note": "(stereo unspecified)", "activation": "0.1%"}
{"smiles": "O=C(CN1CCCCC1)NC(=O)Nc1ccccc1F", "activation": "0%"}
